Measurements published in PubChem BioAssay AID652020 (National Center for Advancing Translational Sciences (NCATS), 2013).
This is one part of the list. Results filed as inconclusive are left out. Activity calls are given as the source filed them. The call rests on the fitted dose curve; in most records, active means well fitted curve in the direction sought with a large enough effect; inconclusive means small, poorly fitted or top-dose-only effect, or another doubt; inactive means no such curve, though single readings can be large or run the other way.

What follows are molecules tested against Glutathione reductase, mitochondrial (Homo sapiens) (UniProt P00390) (assay: qHTS Assay for Inhibitors of Mammalian Selenoprotein Thioredoxin Reductase 1 (TrxR1): Counterassay in Glutathione Reductase (GR)). Settings: purified GR, DTNB reduction absorbance 405 nm kinetic; series mostly up to 57.1 µM; activity change, negative = inhibition: at the top concentration.
Chain of Glutathione reductase, mitochondrial (Homo sapiens) (P00390 whole entry, looked up): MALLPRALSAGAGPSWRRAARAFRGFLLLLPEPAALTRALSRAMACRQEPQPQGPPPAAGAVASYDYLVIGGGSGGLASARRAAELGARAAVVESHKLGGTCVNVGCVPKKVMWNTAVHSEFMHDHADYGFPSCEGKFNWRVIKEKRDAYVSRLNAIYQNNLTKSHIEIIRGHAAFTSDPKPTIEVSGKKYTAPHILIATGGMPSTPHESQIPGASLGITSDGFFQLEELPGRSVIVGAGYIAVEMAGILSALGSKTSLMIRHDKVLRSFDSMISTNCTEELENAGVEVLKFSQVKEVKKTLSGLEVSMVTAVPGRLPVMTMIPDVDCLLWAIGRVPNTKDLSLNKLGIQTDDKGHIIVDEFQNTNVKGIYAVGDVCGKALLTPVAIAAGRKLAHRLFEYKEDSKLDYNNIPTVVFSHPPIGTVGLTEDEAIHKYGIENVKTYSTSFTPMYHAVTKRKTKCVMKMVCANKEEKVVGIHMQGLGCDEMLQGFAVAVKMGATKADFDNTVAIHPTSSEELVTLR
Text: The selenoprotein thioredoxin reductase (TrxR; EC 1.8.1.9) is a FAD containing homodimeric pyridine nucleotide-disulfide oxidoreductase with many cellular roles. Together with NADPH and its prime substrate thioredoxin (Trx), the enzyme forms the core of the Trx system. The mammalian Trx system exerts a wide spectrum of functions including redox regulation, antioxidant defense, regulation of transcription factors as well as support of cell growth and replication. Many of these functions involve the reduction of Trx, which may subsequently reduce a number of different substrates including ribonucleotide reductase, peroxiredoxins or NFkB. Mammalian TrxR itself also has a broad substrate specificity, reducing both protein and non-protein substrates, including low molecular weight compounds such as dehydroascorbate, lipoic acid, ubiquinone, and juglone. In addition, several drugs in clinical use for anticancer treatment are indeed known to target TrxR1. This assay is counterassay using a yeast glutathione reductase (GR) assay. The desired outcome is inactivity in this assay. NIH Molecular Libraries Probe Production Network [MLPCN] NIH Chemical Genomics Center [NCGC] MLPCN Grant: MH090846 Assay Provider: Elias Arner, Karolinska Institute
Three microliters of reagents (100 microM NADPH and 60 nM hGR or 100 microM NADPH as no-enzyme control) was dispensed into 1,536-well black clear-bottomed plates (Buffer: 0.1 M potassium phosphate, pH 7.4/10 mM EDTA, 0.01 % Tween-20). Compounds (23nl) was transferred via Kalypsys pin tool equipped with 1536-pin array. The plates were incubated for 15 min at room temperature, and 1microl aliquot of 500 microM NADPH was added, immediately followed by a 1 microl aliquot of 15 mM DTNB (3 mM final concentration) to start the reaction. The plate was transferred to a ViewLux high-throughput CCD imager (Perkin-Elmer, Wellesley, MA) where kinetic measurements (one read per 5 min for 6 reads, total time 25 min) of the TNB absorbance was acquired using a 405 excitation filter.

Row | Compound | activity change, negative = inhibition
1 | Cc1ccccc1-c1nc(CS(=O)(=O)CC(=O)N2CCc3ccccc3C2)c(C)o1 | -11% (inactive)
2 | CC1CCN(C(=O)c2ccc(S(=O)(=O)Cc3cc(F)ccc3F)c([N+](=O)[O-])c2)CC1 | -12.9% (inactive)
3 | O=C(/C=C/c1ccco1)Nc1cccc(-c2nc3ccccc3[nH]2)c1 | -21.6% (inactive)
